Sfp PPTase inh: qHTS Assay for Inhibitors of Bacillus subtilis Sfp phosphopantetheinyl transferase (PPTase). Biochemical Sfp PPTase activity, qHTS. Potency, µM, for inactives: largest response in the series, negative = inhibition, hits mostly inhibitors. 3.5% of 310,000 active. AID 1490, 2009;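 also: the enzyme is Sfp with the accession as filed and its product quenches rhodamine fluorescence; 0% = enzyme reaction without inhibitor and -100% = no enzyme wells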
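Fluorescence-quenching assay with 15 nM Sfp, 5 uM rhodamine-CoA and 12.5 uM BHQ-2-labelled ybbR peptide in pH 7.6 Hepes/MgCl2 buffer. Enzyme was pre-incubated with compound for 15 min at room temperature. Rate was taken from the 30-min fluorescence change (525/598 nm).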
HP1b chromo inh: HTS for Inhibitors of HP1-beta Chromodomain Interactions with Methylated Histone Tails; 0.56% of 390,000 active; Potency, µM (series often up to 114 µM), for the others: at the highest dose activity change, negative = inhibition, usual class: inhibitors; AID 540317, 2011; Chromobox protein homolog 1 (Homo sapiens), P83916; AlphaScreen HP1-beta / biotin-H3K9me3 peptide binding; also: nearly all actives have a fitted effect of over 70% in size
Target sequence (P83916 whole entry, looked up): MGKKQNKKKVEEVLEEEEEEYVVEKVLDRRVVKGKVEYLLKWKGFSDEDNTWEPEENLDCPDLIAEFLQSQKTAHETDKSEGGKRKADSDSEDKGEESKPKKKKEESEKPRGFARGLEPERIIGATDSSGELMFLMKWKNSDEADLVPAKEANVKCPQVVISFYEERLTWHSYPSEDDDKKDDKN
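HP1-beta protein (50 nM final) preincubated 30 min at room temperature with biotinylated H3(1-18)K9me3 peptide (50 nM) in PBS pH 7.4, 0.01% Tween-20, then compound added for 30 min. AlphaScreen streptavidin donor/nickel chelate acceptor beads (10 ug/mL final), 30 min dark, luminescence read.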
BAZ2B inh: qHTS Assay for Inhibitors of BAZ2B; AID 504333, 2011; AlphaScreen BAZ2B-H3K14Ac peptide displacement; 4.4% of 360,000 active; Bromodomain adjacent to zinc finger domain protein 2B (Homo sapiens), Q9UIF8; Potency, µM (doses to about 114 µM), for the others: at the highest dose activity change, negative = inhibition, hits mostly inhibitors; also: % is scaled to controls: 0 for no effect and ±100 for the full control effect; nearly all actives have a fitted effect of over 60% in size
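Complex of BAZ2B and biotin-H3K14Ac (50 nM apiece) forms over 30 min at RT, then faces library compounds up to 110 uM for another 30 min; AlphaScreen beads added, 20 min dark incubation, luminescence read.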
JMJD2A Tudor inh: qHTS Assay for Inhibitors of JMJD2A-Tudor Domain; AlphaScreen JMJD2A-Tudor / H3K4me3 peptide binding; Potency, µM (titrated, usually from 114 µM), for the others: top-dose activity change, negative = inhibition, most hits filed as inhibitors; 4.4% of 390,000 active; AID 504339, 2011; also: % is scaled to controls: 0 for no effect and ±100 for the full control effect; nearly all actives have a fitted effect of over 50% in size
G9a block: qHTS Assay for Inhibitors of Histone Lysine Methyltransferase G9a. G9a H3K9 monomethylation, AlphaScreen, 2 h. AID 504332, 2011. Potency, µM (series often up to 102 µM), for inactives: at the top dose activity, negative = inhibition, actives largely listed as inhibitors. 8.8% of 350,000 active; also: % is scaled to controls: 0 for no effect and ±100 for the full control effect; nearly all actives have a fitted effect of over 75% in size
Target sequence (Q96KQ7 913-1193 limits assumed): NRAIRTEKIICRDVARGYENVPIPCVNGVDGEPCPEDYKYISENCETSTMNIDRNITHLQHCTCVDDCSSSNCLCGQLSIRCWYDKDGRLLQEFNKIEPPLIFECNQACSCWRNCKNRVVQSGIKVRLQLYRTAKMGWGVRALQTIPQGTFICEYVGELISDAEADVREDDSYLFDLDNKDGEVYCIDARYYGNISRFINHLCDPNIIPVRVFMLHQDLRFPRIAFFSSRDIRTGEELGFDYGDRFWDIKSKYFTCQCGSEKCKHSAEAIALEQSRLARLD
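Step 1: enzyme (final 20 nM) with compound, 15 min RT. Step 2: substrate peptide 500 nM and SAM 20 uM, 2 h RT. Step 3: anti-H3K9me1 antibody and AlphaScreen beads, 10 min, then plate read.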
L3MBTL1 block: qHTS Assay for the Inhibitors of L3MBTL1; Lethal(3)malignant brain tumor-like protein 1 (Homo sapiens), Q9Y468; AlphaScreen L3MBTL1–H3K9me1 peptide binding; Potency, µM (doses to about 57.1 µM), inactives show at the highest dose activity, negative = inhibition, hits mostly inhibitors; 0.66% of 230,000 active; also: % is scaled to controls: 0 for no effect and ±100 for the full control effect; nearly all actives have a fitted effect of over 60% in size
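Read-out is AlphaScreen signal from streptavidin donor and nickel chelate acceptor beads (10 ug/mL final each) bridging L3MBTL1 (50 nM) and biotinylated K9-monomethylated H3(1-15) peptide (75 nM), after 30 min compound exposure at room temperature.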
Numbers without * were called inactive; ? = inconclusive; / = not tested or not shown; ! = not active in a repeat; [ ] = dose if it differs, or a comment. An excerpt weighted towards active compounds, which were near 12% of everything screened. Calls follow the shape of the dose curve; as a rule, active = well fitted curve in the direction sought with a large enough effect; inconclusive = small, poorly fitted or top-dose-only effect, or another doubt; inactive = no such curve, though single readings can be large; an effect the other way counts as inactive or inconclusive. Potency is read from the fitted curve at half-maximal effect.

SMILES	Sfp PPTase inh	HP1b chromo inh	BAZ2B inh	JMJD2A Tudor inh	G9a block	L3MBTL1 block
CC(=O)CSc1ccc(-c2nc3ccccc3[nH]2)cn1	-5%	39%	8%	-3%	18%[0.501 µM]	-3%[2.29 µM]
CN(C)c1ccc(N=Cc2nc(-c3ccccc3)oc2OC(=O)c2cccc(Br)c2)cc1	-3%	-22%	35µM*	?	32µM*	-19%
O=C(O)/C=C/C(=O)Nc1ccc(NC(=O)c2ccccc2)c(Cl)c1	56µM*	17%	19%	-13%	50µM*	/
Cc1ccc(-n2cccc2C(=S)N=P(N(C)C)(N(C)C)N(C)C)cc1	?	-27%	?	35µM*	?	-15%
O=C(O)c1ccc(-n2c(-c3ccc(Br)cc3)n[nH]c2=S)cc1	?	32%	-25%	7.1µM*	?	/
C/C=C1/C(=O)C[C@@H]2[C@H]3CCC4=CC(=O)CC[C@]4(C)[C@@H]3CC[C@]12C	8%	/	/	/	38%[59 µM]	/
COc1ccccc1NC(=O)N1CCN(Cc2ccc3c(c2)OCO3)CC1	?	?	50µM*	4µM*	/	2%
N#Cc1ccsc1NC(=O)CN(Cc1ccccc1)Cc1ccccc1	-1%	67%	0%	12%	85%[59 µM]	19%
O=C1C(Cl)=C(NCCN2CCCCC2)C(=O)c2ccccc21	1%	-25%	?	?	50µM*	/
Brc1cc2c(cc1/C=N/Nc1nc(N3CCCC3)nc(N3CCOCC3)n1)OCO2	4%	7%	-9%	-27%	16µM*	-3%
Cc1ccccc1N1CCN(C(=S)c2ccc(-c3ccc([N+](=O)[O-])cc3)o2)CC1	20µM*	?	7.9µM*	?	/	/
O=[N+]([O-])c1cccc(-c2n[nH]c(=S)n2Cc2ccccc2)c1	-5%	12%	-12%	79µM*	1.8µM*	-1%
COc1ccc(NC(=O)c2c(NCc3ccc(C)o3)sc3c2CCC(C)C3)c(OC)c1 (centres undefined)	/	-17%	-38%	28µM*	16µM*	/
COc1cc2c(cc1OC)C(C(C(=O)N(CCc1ccc(OC)c(OC)c1OC)CCc1ccc(OC)c(OC)c1OC)c1ccccc1)=NCC2 (centres undefined)	10%	/	/	/	?	/
N/C(=N\OC(=O)c1ccccc1[N+](=O)[O-])c1ccccn1	-1%	9%	-31%	-20%[57.1 µM]	3.2µM*	/
CCc1ccc(NC(=O)C2(c3cccs3)CCOCC2)cc1	/	22%	3%	8%	10%[59 µM]	/
CCC(CO)NCC#Cc1ccccc1 (centres undefined)	7%	24%	-34%	-17%	56µM*	-2%
CCOCCCN(C(=O)c1snc(C(N)=O)c1N)C(C(=O)NC1CCCC1)c1ccc(F)cc1 (centres undefined)	13%	41%	6%	-7%	-3%	/
COc1ccc(-c2cc3ccc(O)c(CN4CCC(C)CC4)c3oc2=O)cc1	/	48%[57 µM]	45%	?	56%[59 µM]	/
Cc1ccc(C)c(NC(=O)Cn2nnc(C(=O)NCCc3ccccc3)c2N)c1	/	13%	4%[57.1 µM]	-35%	?	/
Cc1cc(N2CCN(c3ccccc3)CC2)n2cc(-c3ccccc3)nc2n1	?	-35%	45µM*	?	-11%[12.7 µM]	-18%
COc1ccc(C)cc1NC(=O)CSCc1cc(=O)n2c(C)csc2n1	/	45%	79µM*	0%	-3%	-4%
CCN(CCCNC(=O)Cn1ncc2c([nH]c3ccc(C)cc32)c1=O)c1cccc(C)c1	5%	32%	-1%	-14%	5%[59 µM]	/
Cc1sc2ncnc(Sc3ccccc3C(=O)Nc3ccc(Br)cc3)c2c1C	50µM*	?	27%	?	8.9µM*	7%
O=C(/C=C/Nc1ccc(F)cc1F)c1cccs1	?	21%	-1%	-19%	14µM*	-6%
SMILES	Sfp PPTase inh	HP1b chromo inh	BAZ2B inh	JMJD2A Tudor inh	G9a block	L3MBTL1 block
O=C(Nc1nnc(SCC(=O)N2CCOCC2)s1)C1CC(=O)N(c2ccccc2)C1 (centres undefined)	10%	45%	-8%	-5%	26%[59 µM]	/
COc1ccc(CCNCc2csc3nc4ccccc4n23)cc1OC	5%	10%	?	89µM*	50µM*	-6%
CCn1c(SCC(=O)N2CCN(c3ccccc3F)CC2)nnc1-c1ccoc1C	3%	-26%	-30%	50µM*	?	/
N#Cc1ccsc1NC(=O)c1cccc(-n2cnnn2)c1	-8%	3%	-9%	-5%	-11%	/
Cc1cccc(NC(=S)NNc2ncc(C(F)(F)F)cc2Cl)c1	1%	?	8%	-29%	-11%[59 µM]	2%
Cc1ccc2[nH]c(=S)cc(C)c2c1	?	37%	4%	-14%	-24%[59 µM]	-9%
COc1cc(CNc2nc3ccccc3n2C)cc(OC)c1OC	6%	10%	4%	-9%	18%[59 µM]	3%
C[N+](C)(C)C/C=C1/COCO1	-8%	-3%	-2%	?	50µM*	3%
O=C(c1c(O)c2ccc(Cl)cc2[nH]c1=O)C1CC1	45µM*!	/	/	/	0%[59 µM]	/
CC(=O)c1ccc(NCC(=O)N2CCN(S(=O)(=O)c3ccccc3)CC2)cc1	/	34%	1%	1%	22%[12.7 µM]	7%
O=C(O)c1cccc2cccc(-c3c4ccc(=O)c(O)c-4oc4c(O)c(O)ccc34)c12	/	?	/	0.79µM*	/	/
O=C1/C(=C\c2ccc(O)cc2)SC(=S)N1Cc1ccccc1	-10%	?	50µM*	?	/	-5%
O=C(CN1CCCN(Cc2ccc(F)cc2)S1(=O)=O)NCc1ccccc1Cl	/	38%	-2%	12%	?	/
CC(OC(=O)c1cccc(N2C(=O)c3ccccc3C2=O)c1)C(=O)Nc1ccc(N(C)C)cc1 (centres undefined)	-22%	7%	?	-12%	16%[59 µM]	-7%
Cc1occc1-c1n[nH]c(=S)n1CC(C)C	-8%	-8%	8%	5µM*	4.5µM*	-25%
Cc1ccccc1CN1C(=O)c2ccccc2Sc2ccc(C(=O)NCCc3ccccc3)cc21	/	4%	-7%	-13%	-2%[59 µM]	/
